# High-throughput results: PubChem, National Center for Advancing Translational Sciences (NCATS)
# In the library only some 19% were active in any assay of this set; here they are far more common.
# DT40 TDP1 no CPT: qHTS for Inhibitors of human tyrosyl-DNA phosphodiesterase 1 (TDP1): qHTS in cells in absence of CPT; DT40 Tdp1-/- hTDP1 cells, no CPT, ATP luminescence, 48 h; Potency, µM (highest dose often 46.2 µM), without a hit: top-dose activity change, negative = growth inhibition, actives largely listed as inhibitors; actives 15% (n = 420,000); also: potency is read from the fitted curve at half-maximal effect; nearly all actives have a fitted effect of over 55% in size
#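 A cellular qHTS used chicken DT40 cells lacking endogenous Tdp1 but carrying stably transfected human TDP1. Compounds were applied without camptothecin, and cell growth kinetics were judged by ATP-dependent luminescence after ≥48 hr.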
# HT1080NT lethal: kills 2HG-producing HT-1080-NT fibrosarcoma cells. HT-1080-NT fibrosarcoma viability, CellTiter-Glo ATP luminescence, 48 h. Potency, µM (top dose mostly 46.1 µM), without a hit: top-dose activity, negative = less viability, actives largely listed as cytotoxic. actives 1.6% (n = 360,000). AID 686970;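 also: NT is the 2HG producing partner of a matched IDH1 knockdown line; potency is read from the fitted curve at half-maximal effect; 0% = DMSO-treated cells and -100% = media-only wells without cells; nearly all actives have a fitted effect of over 55% in size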
#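 Luminescent CellTiter-Glo readout after 48 hours of compound exposure at 37 degrees C defined viability of HT-1080-NT cells. Activity was normalized to DMSO wells and cell-free media wells; concentration-response curves were fitted and assigned curve classes.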
# DT40 TDP1 CPT: DT40-hTDP1 cell growth loss with CPT; chicken DT40 Tdp1-/-;hTDP1 cells + 20 nM CPT, ATP luminescence, 48 h; Potency, µM (highest dose often 46.2 µM), for inactives: top-dose activity change, negative = growth inhibition, actives largely listed as inhibitors; actives 12% (n = 420,000); AID 686979; also: potency is read from the fitted curve at half-maximal effect; nearly all actives have a fitted effect of over 55% in size
#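 Chicken DT40 Tdp1-/- cells complemented with human TDP1, 400 cells/well, exposed to compounds plus 20 nM camptothecin for at least 48 h at 37 C; viability read as ATP content by CellTiter-Glo luminescence.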
# ELG1 repair inh: ELG1-dependent DNA repair inhibition; HEK293T ELG1-luciferase reporter, luminescence, 16 h; DNA damage induced by 5-fluorouridine; actives 2.3% (n = 330,000); Potency, µM (titrated, usually from 46.1 µM), for inactives: at the top dose activity change, negative = inhibition, actives largely listed as inhibitors; also: potency is read from the fitted curve at half-maximal effect; nearly all actives have a fitted effect of over 55% in size
#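 5-Fluorouridine DNA damage + compound/DMSO, 2,000 cells/well, 16 h, 37 °C/5% CO2. ONE-Glo, 30 min RT, luminescence. Readout = decrease in reporter signal.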
# IL-1B inflam inh: blocks inflammasome-driven IL-1 beta release. THP-1 LPS/ATP IL-1B secretion, AlphaLISA, 16 h; stronger effect = lower value. activity change, % at 57.5 µM. actives 4.7% (n = 360,000); in the data active = activity change below about -50%; inconclusive = mostly about -30% to -49%
#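 Secreted IL-1B measured by AlphaLISA bead assay after 16 h compound exposure of THP-1 cells; compounds (final up to 57.5 uM) added 1 h before LPS (250 ng/mL) and ATP (1.25 mM) stimulation; lower signal means less secretion.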
# HT1080 IDH1KD tx: kills HT-1080 cells with IDH1 knockdown; HT-1080 IDH1 knockdown viability, ATP luminescence, 48 h; Potency, µM (highest dose often 46.1 µM), without a hit: at the highest dose activity, negative = toxicity, actives largely listed as cytotoxic; actives 2% (n = 360,000);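 also: potency is read from the fitted curve at half-maximal effect; 0% = DMSO wells and -100% = cell-free medium wells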
#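 CellTiter-Glo luminescence after 48 h compound exposure at 37 degrees C of IDH1-knockdown HT-1080 cells in 5% FBS RPMI. %Activity scaled between DMSO wells and cell-free media wells, with curves fitted and assigned curve classes.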
# * = called active by the depositor; ? = inconclusive; / = no result shown; [ ] = remark or other dose. Unless noted, calls follow the shape of the dose curve; as a rule, active = well fitted curve in the direction sought with a large enough effect; inconclusive = small, poorly fitted or top-dose-only effect, or another doubt; inactive = no such curve, though single readings can be large; an effect the other way counts as inactive or inconclusive. Unless noted, % is scaled to controls: 0 for no effect and ±100 for the full control effect.
SMILES,DT40 TDP1 no CPT,HT1080NT lethal,DT40 TDP1 CPT,ELG1 repair inh,IL-1B inflam inh,HT1080 IDH1KD tx
N#CCCN(C(=O)COC(=O)C12CC3CC(CC(O)(C3)C1)C2)c1ccc(F)cc1,12%,-6%,-12%,6%,25,-3%
CC(=O)N1CCc2cc(Br)cc(S(=O)(=O)N3CCC(C)CC3)c21,-20%,/,-10%,/,/,/
CCCCC1=CC2=CC(=O)C(C)(OC(=O)CC)C(=O)C2=CN1Cc1ccccc1 (stereo not drawn),18µM*,13%,13µM*,7%,47,12%
O=C(CCN1CCc2ccccc2C(c2ccccc2)C1)c1ccc2c(c1)OCCO2 (stereo not drawn),3.3µM*,?,3.3µM*,5%,-20,?
CC(=O)c1sc(NC(=O)C2CCN(C(=O)c3ccccc3C)CC2)nc1-c1ccccc1,?,-14%,18µM*,?,-2,-9%
COC(=O)C[C@H]1c2cc(F)ccc2S(=O)(=O)N1c1ccccc1,-15%,-2%,6%,/,24,-1%
Cc1sc2nc(C(C)Nc3ccccc3N3CCOCC3)[nH]c(=O)c2c1C (stereo not drawn),15µM*,-4%,?,-23%,75,-14%
CCCS(=O)(=O)N1CCCC(C(=O)Oc2ccc(Cl)cc2)C1 (stereo not drawn),-11%,7%,19%,1%,3,4%
Cc1ccc(NC(=O)C2(C)CCN2Cc2ccccc2OC(F)F)cc1 (stereo not drawn),?,?,?,/,-16,?
COc1ccc(C(=O)Nc2cc3cc(Cl)ccc3oc2=O)cc1OC,2.9µM*,/,5.8µM*,/,/,/
O=C(c1ccccc1)c1ccccc1C(=O)c1ccccc1,18µM*,-10%,?,-10%,-1,-13%
CC1(C)CC(=O)c2cc(C(=O)Nc3cccc4ccccc34)c(=O)[nH]c2C1,16µM*,/,?,/,/,/
CCOc1ccc2oc(=O)cc(C)c2c1,-17%,7%,3%,22%,-14,10%
COc1cc2c(c(OC)c1OC)-c1c(cc3c(c1OC)OCO3)C[C@@H](C)[C@](C)(O)C2,?,/,9%,/,/,/
O=C(CN1CCN(Cc2ccc(Cl)cc2)CC1)N/N=C/c1c[nH]c2ccccc12,-13%,-8%,-4%,-3%,-14,-17%
Cc1cc(S(=O)(=O)N2CCN(CC(=O)N(C)Cc3ccccc3)CC2)ccc1Br,15µM*,3%,?,-5%,?,-12%
CCN(CC)S(=O)(=O)c1ccc(Cl)c(NC(=O)CSc2nnc(-c3cccs3)o2)c1,?,2%,?,1%,14,-1%
Cc1ccc2oc3c(c(=O)c2c1)C(c1cccc(O)c1)N(c1ccccn1)C3=O (stereo not drawn),?,0%,?,16µM*,/,-15%
Cc1ccc(S(=O)(=O)N2CC3=C(C2)C2CC2(C)C3)cc1 (stereo not drawn),?,-4%,-16%,/,17,-10%
Cc1cc2nc(-c3ccc(C#N)cc3)c(Cc3cccc(F)c3)n2c(C)c1Br,15µM*,-22%,18µM*,/,-16,-28%
Cc1nc(/C=C/c2ccccc2)[nH]c(=O)c1-c1ccccc1,?,?,10µM*,?,-1,-24%
CC(=O)SC1CC2=CC(=O)CC[C@@]2(C)C2CC[C@@]3(C)[C@@H](CC[C@@]34CCC(=O)O4)C12 (stereo partly drawn),16µM*,/,13µM*,/,/,/
COc1ccc(CC(=O)Nc2cc(S(=O)(=O)N3CCCCC3)ccc2OC(C)C)cc1OC,21µM*,-6%,?,/,-1,-6%
COc1ccc(CNC(=O)c2ccc(CNS(=O)(=O)c3ccc(OC)cc3)cc2)cc1,-3%,/,-8%,/,/,/
COc1ccccc1NC(=O)c1ccc(NC(=O)C2CC2)cc1,1%,22%,9%,/,-17,10%
SMILES,DT40 TDP1 no CPT,HT1080NT lethal,DT40 TDP1 CPT,ELG1 repair inh,IL-1B inflam inh,HT1080 IDH1KD tx
Cc1nc(/N=C(\N)NC(=O)c2ccccc2)nc2ccccc12,?,?,29µM*,?,-11,?
COc1ccc(NC(=O)Nc2ccc(C(C)C)cc2)cc1,-24%,22%,-20%,?,-23,11%
CCOC(=O)c1cnc(Nc2nc3ccccc3o2)nc1CSc1nnc(C)s1,2.6µM*,-20%,3.3µM*,/,31,-1%
CC(N)C(=O)NC(C(=O)N1CCCC1C(=O)NC(c1ccccc1)c1ccccc1)C(C)C (stereo not drawn),-22%,-3%,?,21%,11,-9%
CCC(=O)N1CCCc2cc(S(=O)(=O)N3CCC(C(=O)Nc4ccccc4CC)CC3)ccc21,?,/,26µM*,/,/,/
Cc1ccc(CN2CCCN(Cc3cc(C)ccc3C)S2(=O)=O)cc1,13%,1%,-12%,9%,14,-13%
Cc1ccc(-n2nc3c(=O)n(C(C)C(=O)NCc4ccccc4C)nc(C)c3c2C)cc1 (stereo not drawn),23µM*,/,?,/,/,/
O=C(Nc1ccccc1)C1=C[C@@H](c2ccccc2)C[C@@H](OCc2ccc(CO)cc2)O1,-20%,-4%,?,?,14,-11%
CC1(C)N=C(SCC(=O)Nc2ccccc2)C(c2ccc(Cl)cc2)=N1,15µM*,-16%,23µM*,?,-93*,-24%
Cc1oc2c(C)c3oc(=O)c(CCC(=O)N4C[C@H]5C[C@@H](C4)c4cccc(=O)n4C5)c(C)c3cc2c1C,?,2%,?,?,?,-1%
CCOc1ccccc1NC(=O)/C=C/C(N)=O,4.1µM*,?,4.1µM*,-7%,-103*,2.8µM*
CCn1c(SCc2nc3ccccc3c(=O)[nH]2)nc2ccccc21,21µM*,-5%,?,?,-11,-17%
O=C(COc1ccc([N+](=O)[O-])cc1)N/N=C/c1cc([N+](=O)[O-])ccc1N1CCOCC1,?,-6%,?,18µM*,?,-1%
CCOc1ccc(CCNC(=O)Cn2c(=O)c3cccn3c3cccnc32)cc1,1%,-1%,?,8%,-66*,7%
COc1cc(/C=C(/C#N)c2nc3ccccc3[nH]2)ccc1OCC(=O)Nc1ccccc1C,6.5µM*,-7%,3.3µM*,6%,7,-3%
COc1ccc(OCCN2CCC(C(=O)NC(c3ccc(C)cc3)c3ccccn3)CC2)cc1 (stereo not drawn),-15%,-2%,-28%,/,-27,-2%
COc1cc2nc(N3CCCN(C)CC3)nc(NC3CCN(Cc4ccccc4)CC3)c2cc1OC,4µM*,10µM*,2.5µM*,/,/,7.1µM*
COc1ccc(-c2nc3sc(CCNC(=O)C(=O)Nc4ccc(C)c(F)c4)c(C)n3n2)cc1,1%,/,19%,/,/,/
COc1ccc(CCNC(=O)c2ccc(CNc3nc(=S)[nH]c4ccccc34)cc2)cc1OC,?,-15%,15µM*,15µM*,6,-13%
COC(=O)C1=C2SCC(=O)N2C(N)=C(C#N)C1,-13%,-4%,-7%,11%,-9,0%
